NPSR antag – qHTS Assay for Antagonists of the Neuropeptide S Receptor: cAMP Signal Transduction; CHO-NPSR cells, cAMP TR-FRET, antagonist mode; AID 1461, 2008; Potency, µM (doses to about 38.3 µM), without a hit: at the top dose activity change, negative = inhibition, most hits filed as inhibitors; Q6W5P4; actives 1% (n = 220,000); also: nearly all actives have a fitted effect of over 50% in size
Target sequence (Q6W5P4 whole entry, looked up): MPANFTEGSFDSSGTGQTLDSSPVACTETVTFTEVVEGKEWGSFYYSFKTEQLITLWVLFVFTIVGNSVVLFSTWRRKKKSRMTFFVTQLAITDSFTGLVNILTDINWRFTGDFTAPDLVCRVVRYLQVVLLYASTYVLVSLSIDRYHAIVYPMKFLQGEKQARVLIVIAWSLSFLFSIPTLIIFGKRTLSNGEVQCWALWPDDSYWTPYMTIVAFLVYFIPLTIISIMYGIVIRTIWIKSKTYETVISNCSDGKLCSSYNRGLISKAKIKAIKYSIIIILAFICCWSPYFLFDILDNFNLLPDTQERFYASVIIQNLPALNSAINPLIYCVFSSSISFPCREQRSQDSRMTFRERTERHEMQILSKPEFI
ALDH1A1 block – qHTS Assay for Inhibitors of Aldehyde Dehydrogenase 1 (ALDH1A1); Aldehyde dehydrogenase 1A1 (Homo sapiens), P00352; AID 1030, 2008; Purified ALDH1A1, NADH fluorescence, propionaldehyde substrate; Potency, µM (highest dose often 75.3 µM), for inactives: at the top dose activity, negative = inhibition, actives largely listed as inhibitors; actives 7.3% (n = 220,000); active = well fitted inhibition curve with a large enough effect, not every such curve was filed as active; inconclusive = small, poorly fitted or top-dose-only effect, or another doubt; inactive = no such curve, though single readings can be large or run the other way;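 also: plate controls were no enzyme wells and a reference inhibitor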
HPGD block – qHTS Assay for Inhibitors of HPGD (15-Hydroxyprostaglandin Dehydrogenase); 15-hydroxyprostaglandin dehydrogenase [NAD(+)] (Homo sapiens), P15428; purified HPGD, NADH fluorescence kinetic, PGE2 substrate; Potency, µM, for the others: at the highest dose activity change, negative = inhibition, most hits filed as inhibitors; actives 4.3% (n = 150,000); AID 894, 2007; active = well fitted inhibition curve with a large enough effect, not every such curve was filed as active; inconclusive = small, poorly fitted or top-dose-only effect, or another doubt; inactive = no such curve, though single readings can be large or run the other way
Target sequence (P15428 whole entry, looked up): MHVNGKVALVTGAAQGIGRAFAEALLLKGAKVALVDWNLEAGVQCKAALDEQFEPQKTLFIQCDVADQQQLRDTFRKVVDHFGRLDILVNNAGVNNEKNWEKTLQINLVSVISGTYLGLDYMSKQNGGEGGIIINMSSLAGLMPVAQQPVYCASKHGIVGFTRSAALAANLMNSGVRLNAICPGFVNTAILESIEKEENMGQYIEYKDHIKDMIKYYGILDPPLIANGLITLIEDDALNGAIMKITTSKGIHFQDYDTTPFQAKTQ
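NADH formation kinetics: reaction with 30 uM PGE2 and 1 mM NAD+ (final), 20 nM enzyme, Tris-HCl pH 8 with Tween 20, after 15 min compound preincubation at room temperature. Fluorescence change, last versus first of five reads.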
Tau fluor counter – Counterscreen qHTS for Inhibitors of Tau Fibril Formation, Fluorescence Polarization; Potency, µM (doses to about 57.7 µM), for inactives: at the top dose activity change, negative = decrease; actives 0.93% (n = 280,000); tau K18 P301L Alexa594 fluorescence, heparin fibrillization; AID 1463, 2008; also: nearly all actives have a fitted effect of over 55% in size
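Human K18 P301L tau (15 uM unlabeled plus 0.24 uM Alexa 594-labeled, final) in 100 mM sodium acetate pH 7 was mixed with compound and 20 uM heparin and incubated 6 hr at 37 C.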
Tau fibril ThT – qHTS for Inhibitors of Tau Fibril Formation, Thioflavin T Binding. recombinant tau K18 P301L (four-repeat tau fragment), heparin-induced fibrillization, ThT fluorescence. actives 2.1% (n = 270,000). AID 1460, 2008. Potency, µM (highest dose often 57.4 µM), without a hit: at the highest dose activity, negative = inhibition, usual class: inhibitors; also: nearly all actives have a fitted effect of over 55% in size
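Aggregation was driven by heparin (20 uM final) acting on recombinant tau […] bearing P301L in 100 mM sodium acetate pH 7; fibrils were detected with Thioflavin T.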
Tau FP inhib – qHTS for Inhibitors of Tau Fibril Formation, Fluorescence Polarization; Potency, µM (series often up to 57.7 µM), for the others: at the top dose activity, negative = inhibition, hits mostly inhibitors; actives 0.39% (n = 280,000); Microtubule-associated protein tau (Homo sapiens), P10636; K18 P301L tau heparin fibrillization, Alexa594 FP, 6 h; also: nearly all actives have a fitted effect of over 55% in size
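K18 P301L tau (15 uM unlabeled/0.24 uM Alexa 594-labeled, final) + compound + heparin 20 uM final; 100 mM NaOAc pH 7; 6 hr 37 C; ThT 30 uM final added, 1 hr RT; FP ex 555/em 632 nm.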
Starred values were filed as active, the others as inactive; ? = inconclusive; . = no result given; [ ] = remark or other dose. Shown are actives, neighbours in structure and some others; about 9.5% of the full set was active somewhere. Unless noted, calls follow the shape of the dose curve; as a rule, active = well fitted curve in the direction sought with a large enough effect; inconclusive = small, poorly fitted or top-dose-only effect, or another doubt; inactive = no such curve, though single readings can be large; an effect the other way counts as inactive or inconclusive. Unless noted, % is scaled to controls: 0 for no effect and ±100 for the full control effect; potency is read from the fitted curve at half-maximal effect.

SMILES | NPSR antag | ALDH1A1 block | HPGD block | Tau fluor counter | Tau fibril ThT | Tau FP inhib
CCCN1C(=O)/C(=N\OCC(=O)NC23CC4CC(CC(C4)C2)C3)c2ccccc21 | ? | 0.28µM* | 16µM* | -10% | ? | 1%
CC(=O)c1cccc(CN2CCN(Cc3ccc(F)cc3)C(CCO)C2)c1 (stereo not drawn) | -2% | 28µM* | . | 1% | -6% | 4%
COc1ccc(C(C)(C)C)cc1S(=O)(=O)N1CCN(C)CC1 | -6%[46.1 µM] | ? | -8% | -6% | -12% | -2%
Cc1ccc(S(=O)(=O)N(C)C)cc1NC(=S)N1CCN(Cc2ccc3c(c2)OCO3)CC1 | 2% | -6% | . | -9% | -6% | -3%
CCCN1C(=O)SC(CC(=O)Nc2ccccc2C)C1=O (stereo not drawn) | 7% | 10µM* | -3% | -1% | -12% | 1%
C=CCn1c(=O)/c(=C/c2ccc(Cl)cc2)s/c1=C(/C#N)c1nnc2n1CCCCC2 | ? | ? | 25µM* | -15% | ? | 0%
N#Cc1c(-c2ccc(F)cc2)cc(-c2ccccc2)nc1SCC(=O)NCC(=O)O | -1% | 8.9µM* | . | -16% | ? | ?
Cc1ccc(Nc2nc(-c3ccccc3)nc3ccccc23)cc1 | . | . | . | 10µM*[quencher] | ? | 18µM*
Cc1ccc(C(=O)c2cc3c(cc2[N+](=O)[O-])OCCO3)cc1 | -8% | ? | . | ? | -8% | ?
Cc1ccc2scc(N3CCN(c4ccccc4)CC3)c(=O)c2c1 | . | . | . | -30% | 4µM* | -5%
O=C(N/N=C/c1ccncc1)c1cccc(NC(=O)c2ccccc2Cl)c1 | -5% | 13µM* | -16% | -16% | -17% | -6%
CCCC(=O)OCCNc1cc(SCCC(=O)OC)c2nonc2c1[N+](=O)[O-] | -1%[46.1 µM] | 10µM* | 28µM* | -6% | -1% | -2%
COc1ccccc1CNc1cc(-c2c(C)noc2C)ncn1 | . | 8% | . | . | . | .
c1ccc(Nc2cc(Nc3ccccc3)[nH]n2)cc1 | -7%[46.1 µM] | ? | -12% | ? | ? | -3%
Cc1cc(NC(=O)Nc2nc3c(s2)CCCCCC3)ccc1Br | . | . | . | ? | 18% | -5%
C[C@H]1Cc2c(-c3ccccc3)nc3c(c2CO1)CN(C(=O)c1cccnc1)CC3 | . | 13%[13.5 µM] | 0% | -12%[11.6 µM] | -4%[11.5 µM] | 0%[11.6 µM]
COc1ccc2nc(NC(=O)c3ccc(S(=O)(=O)N4CCC(C)CC4)cc3)sc2c1 | . | . | . | -14% | 11% | -10%
O=C(N/C=C/c1ccccc1)Nc1ccc(Cl)cc1 | -10%[46.1 µM] | ? | -15% | 5µM*[quencher] | ? | ?
CCOC(=O)C1CCN(C(c2cc3ccc(C)c(C)c3[nH]c2=O)c2nnnn2C2CCCCC2)CC1 (stereo not drawn) | ? | 20µM* | -23% | -8% | ? | -1%
COc1cccc2c1Oc1ncccc1N(c1ccc(C(=O)NCc3cccc(C)c3)s1)C2 | . | . | . | -19% | -12% | 2%
O=c1ccc2cc3c4c(c2o1)CCCN4CCC3 | 2% | ? | . | -16% | ? | -14%
O=NN(Cc1ccc(Cl)cc1)[C@@H](C(=O)O)c1ccccc1 | . | 0%[13.5 µM] | -9% | . | . | .
Cc1cc(NCCCN2CCOCC2)n2ncc(-c3ccccc3)c2n1 | -5%[46.1 µM] | ? | ? | -20% | -17% | 6%
C=CCn1c(NC(=O)c2ccc(Br)o2)c(C(=O)OCC)sc1=S | -19%[46.1 µM] | 3.5µM* | 16µM* | -14% | ? | -15%
COc1cccc(-c2cncnc2NC2CCNCC2)c1 | . | -7% | . | . | . | .
SMILES | NPSR antag | ALDH1A1 block | HPGD block | Tau fluor counter | Tau fibril ThT | Tau FP inhib
CCCc1cc(=O)oc2cc(C)cc(OC(=O)c3ccco3)c12 | 1%[46.1 µM] | 2.2µM* | 3% | -3% | -2% | -3%
CC1CCN(c2c(NCC3CCC(C(=O)NCc4ccccc4Cl)CC3)c(=O)c2=O)CC1 (stereo not drawn) | -6% | 1% | 16µM* | -10% | -4% | 11%
COc1cc(OC)cc(-c2nnc(Sc3ccc(C=O)cc3[N+](=O)[O-])o2)c1 | -11%[46.1 µM] | 2µM* | 14µM* | ? | 25µM* | -13%
Cc1ccc(OCc2csc(N)n2)cc1 | 19% | 5% | . | -3% | -10% | 10%
CC1=C(/C=C/C(C)=C/C=C/C(C)=C/C(=O)O)C(C)(C)CCC1O (stereo not drawn) | . | 6.3µM* | . | -4% | ? | -8%
CCOc1ccccc1NC(=O)C(OC(=O)c1ccccc1NS(=O)(=O)c1cccs1)c1ccccc1 (stereo not drawn) | -3% | -3% | -15% | -13% | 5% | -1%
O=S(=O)(c1ccc2c(c1)OCCO2)N(Cc1ccc(F)cc1)Cc1nnc(-c2cccs2)o1 | -20%[46.1 µM] | 4µM* | 4.5µM* | -24% | 1% | -14%
CN(C)S(=O)(=O)c1ccc(N2CCCC2)c(C(=O)NC(c2ccccc2)c2ccccc2)c1 | -10%[46.1 µM] | ? | ? | -9% | -2% | 5%
O=C(O)[C@@H]1[C@@H](C(=O)NCc2cccnc2)[C@@H]2C=C[C@@H]1O2 | . | 3%[13.5 µM] | -13% | . | . | .
CCC12CSc3nc(Cl)ccc3N1C(=O)C(=O)N2C (stereo not drawn) | 1%[7.67 µM] | . | . | -10% | -5% | -9%
CCOc1ccc(C(=O)Nc2c(C)nc(Nc3ccccc3)nc2Nc2ccccc2)cc1OCC | . | . | . | ? | ? | -9%
COc1cc(/C=C(\C#N)C(=O)NCC2CCCO2)ccc1OCC(=O)O (stereo not drawn) | -18% | ? | . | 0% | -7% | -2%
CC(C)CN1C(=O)c2ccc(NC(=O)c3cccs3)cc2C1=O | -16%[46.1 µM] | ? | ? | ? | -10% | ?
Oc1ccccc1/C=N/Nc1ccnc(SCc2ccccc2)n1 | -25% | -2% | 28µM* | -1% | 2% | -7%
O=C1CC(Nc2ccc(N3CCOCC3)cc2)C(=O)N1c1ccccc1 (stereo not drawn) | -14%[46.1 µM] | ? | -9% | -19% | 16µM* | -5%
CCCNC(=O)c1nnsc1S(=O)c1ccc(Cl)cc1 (stereo not drawn) | -33% | 11µM* | . | -4% | ? | -2%
COCc1cc(=O)n2[nH]c(-c3ccsc3-n3c(C)ccc3C)cc2n1 | -7%[46.1 µM] | ? | -16% | ? | 22µM* | ?
CCOc1ccccc1NC1=CC(=O)CC(c2ccccc2)C1 (stereo not drawn) | 1.3µM* | -10% | -11% | 3% | 0% | -3%
O=C1NCCn2ccc(=O)cc21 | -23% | ? | . | 8% | 2% | 0%
O=C(CNC(=O)c1ccco1)Nc1ccc(F)cc1 | 11% | 6% | . | -2% | -6% | 3%
